The entries come from a sample that favours hits as a whole.
Cycloheximide cs: affects cycloheximide protein synthesis inhibition readout, counter-screen; AID 2314; cell reporter, cycloheximide protein synthesis inhibition counterscreen; 300,000 compounds, 12% hits; max response, %; in the data active = max response mostly above about 13%, no sharp cut-off; inactive = mostly below about 14%; note: read at 38.3 µM for the half of the compounds with a filed dose; 0% is about no effect
Shiga toxin inh: Shiga toxin inhibition | inhibition, % at 38.7 µM | 290,000 compounds, 9.2% hits | Vero cells, Shiga toxin protein synthesis inhibition reporter; in the data active = inhibition mostly above about 28%, no sharp cut-off; inactive = mostly below about 43%; note: 0% is about no effect
Tb PYK inh: blocks Trypanosoma brucei pyruvate kinase; TbPYK enzyme, Kinase-Glo Plus ATP luminescence, 45 min; Potency, µM (titrated, usually from 76.8 µM), for inactives: top-dose activity, negative = inhibition, usual class: inhibitors; 410,000 compounds, 0.12% hits; AID 624173; note: potency is the fitted concentration of half-maximal effect; % is set by controls: 0 for no effect and ±100 for the full control effect; nearly all actives have a fitted effect of over 50% in size
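TbPYK + substrate in 50 mM TEA pH 7.2, 100 mM KCl, 10 mM MgCl2, 0.05% BSA, 0.01% Tween-20; cpd pinned; ADP 130 uM final; 45 min RT; Kinase-Glo Plus 10 min; luminescence endpoint.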
Giardia FBPA inh: blocks Giardia fructose-bisphosphate aldolase activity; purified Giardia FBPA; AID 2451; Potency, µM (doses to about 59.6 µM), for inactives: at the highest dose activity, negative = inhibition, most hits filed as inhibitors; 290,000 compounds, 0.71% hits; A8B2U2; note: potency is the fitted concentration of half-maximal effect; % is set by controls: 0 for no effect and ±100 for the full control effect; nearly all actives have a fitted effect of over 55% in size
Target sequence (A8B2U2 whole entry, looked up): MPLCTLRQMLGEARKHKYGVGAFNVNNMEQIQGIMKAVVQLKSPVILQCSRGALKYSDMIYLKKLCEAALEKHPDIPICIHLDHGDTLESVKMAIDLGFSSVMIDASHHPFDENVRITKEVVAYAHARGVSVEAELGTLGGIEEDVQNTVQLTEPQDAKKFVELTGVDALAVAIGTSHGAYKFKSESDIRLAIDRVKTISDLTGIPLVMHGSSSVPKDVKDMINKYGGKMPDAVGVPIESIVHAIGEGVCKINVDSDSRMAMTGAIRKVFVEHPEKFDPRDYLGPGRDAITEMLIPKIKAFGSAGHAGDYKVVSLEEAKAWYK
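Giardia FBPA (40 nM reagent) was preincubated 10 min at RT with compound (up to 57.5 uM final), then substrate plus GAPDH/TPI/NAD/arsenate coupling system with diaphorase/resazurin was added; resorufin fluorescence (525/598 nm) was read after 20 min.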
LmPK inh: blocks Leishmania mexicana pyruvate kinase activity | Q27686 | purified LmPK, Kinase-Glo ATP luminescence, 1 h | Potency, µM (doses to about 57.5 µM), without a hit: at the top dose activity change, negative = inhibition, actives largely listed as inhibitors | 290,000 compounds, 0.37% hits; note: potency is the fitted concentration of half-maximal effect; % is set by controls: 0 for no effect and ±100 for the full control effect
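Screened at intermediate enzyme activity to detect both inhibitors and activators: LmPK at 0.1 nM, with a 0.5 nM enzyme column as activation reference. PEP 0.5 mM, ADP 0.1 mM; ATP detected by luminescence after 1 h.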
Sm TGR inh: S. mansoni TGR enzyme inhibition. Potency, µM (series often up to 114 µM), inactives show at the top dose activity change, negative = inhibition, actives largely listed as inhibitors. Q962Y6. 360,000 compounds, 3% hits. purified TGR, DTNB reduction, TNB absorbance 405 nm; note: potency is the fitted concentration of half-maximal effect; % is set by controls: 0 for no effect and ±100 for the full control effect; nearly all actives have a fitted effect of over 60% in size
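TGR 20 nM + NADPH 100 uM (dispensed conc.), cpd preinc 15 min RT; start with NADPH (500 uM addition) then DTNB (15 mM addition). Kinetic TNB absorbance, 405 nm filter. Four-parameter Hill fit across titration.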
* marks the source's active call; other numbers are inactive results; ? = inconclusive; . = no result given; + = active, no number; [ ] = another dose, or the depositor's remark. Unless noted, calls come from the whole dose curve; as a rule, active = well fitted curve in the direction sought with a large enough effect; inconclusive = small, poorly fitted or top-dose-only effect, or another doubt; inactive = no such curve, though single readings can be large; an effect the other way counts as inactive or inconclusive.

SMILES | Cycloheximide cs | Shiga toxin inh | Tb PYK inh | Giardia FBPA inh | LmPK inh | Sm TGR inh
COC(=O)c1ccc2c(c1)SC1=C(CCCC1=O)N2 | 21* | + | -3% | -12% | -2% | -11%
CC(C)(C)NC(=S)N/N=C\c1ccc(-c2ccc([N+](=O)[O-])cc2)o1 | 37* | 73* | 1% | ? | 0% | 2.2µM*
COc1ccc(-n2nc(C(=O)NCC(=O)N3CCCCC3)c3ccccc3c2=O)c(OC)c1 | 18* | 33 | 0% | 8% | 4% | -13%
Cc1csc(NC(=O)C2CC(=O)N(Cc3ccco3)C2)n1 (stereo not drawn) | 10 | 18 | -2% | 5% | -3% | 45µM*
CCC1CCCCN1C(=O)CSc1nnc(-c2cccs2)o1 (stereo not drawn) | 29* | 89* | -11% | 2% | -1% | 2%
Cc1ccc(N2CCN(c3nc4ccccc4n4nnnc34)CC2)c(C)c1 | . | . | -3% | . | . | 9%
COc1cccc(NC(=O)Nc2ccc(Br)cn2)c1 | 26* | 78* | 1% | 1% | 4% | 4%
Cc1cc(C)c(NC(=S)NCC2CCN(C(C)c3ccccc3)C2)c(C)c1 (stereo not drawn) | -10 | -16 | ? | 2µM* | -2% | -21%
Cc1occc1C(=O)N/N=C/c1ccc(Cl)c([N+](=O)[O-])c1 | 37* | 56* | -10% | 2% | -7% | 8%
O=[N+]([O-])c1cc(Cl)ccc1NCCNS(=O)(=O)c1ccccc1 | 19* | 36* | 0% | -6% | 3% | 5%
CCOc1cc(-c2cc(-c3ccc(C)o3)nc(N)c2C#N)ccc1O | 1 | -15 | 7% | -1% | 14% | -24%
CN(C)C(=S)SC(=S)N(C)C | 24 | 23 | ? | 16µM* | . | .
Cc1nc(CS(=O)(=O)c2ccc(Cl)cc2)cc(Sc2ccccc2Cl)n1 | -3 | 19 | -6% | 0% | 0% | 7%
O=S(=O)(NCCc1csc2nc(-c3ccccc3)nn12)c1ccc(Oc2ccccc2)cc1 | . | . | -1% | . | . | 4%
COc1ccc(CNC(=O)c2ccc(Cn3nc(C)cc3C)o2)cc1 | -1 | -6 | -1% | 0% | -1% | -19%
COc1cc2c(cc1OC)-c1cc(Nc3ccc4c(c3)OCCO4)nc(=O)n1CC2 | 67* | 78* | -6% | -25% | -2% | -8%
CN(CCOc1ccc(Cl)cc1)C(=O)c1cc(-c2ccco2)nc2ccccc12 | . | . | 0% | . | . | 11µM*
COc1ccc(NC(=O)C2CC(c3cccc(Br)c3)=NO2)cc1OC (stereo not drawn) | -1 | . | -10% | 6% | -1% | -4%
CCc1ccc(CCN2C(=O)c3ccccc3C2=O)nc1 | 25* | 32 | 2% | -1% | 1% | -1%
CC#CCN1c2ccccc2[C@]23C[C@@H](C(=O)OC)N(S(=O)(=O)c4ccc(Br)cc4)C2=NC(C(=O)OC)=C(C(=O)OC)[C@H]13 | . | . | . | -1%[12.9 µM] | -4%[11.5 µM] | .
Cc1cccc2nc(CSc3nc4ccccc4o3)cn12 | 49* | + | -7% | ? | -2% | -2%
Nc1ccccc1SC(CC(=O)c1ccccc1)c1ccccc1 (stereo not drawn) | . | . | -15% | . | . | .
Cc1c(C)c2ccc(OCC(=O)Nc3ccccn3)c(C)c2oc1=O | 22* | 35* | ? | -7% | -17% | -6%
Cc1ccc(NC(=S)c2nc3ccccc3[nH]2)c(C)c1 | 51* | 97* | -3% | ? | -21% | -26%
Cc1nn(C(=O)c2cccc([N+](=O)[O-])c2)c(C)c1Cl | -3 | -6 | 2% | 22% | 2% | -2%
SMILES | Cycloheximide cs | Shiga toxin inh | Tb PYK inh | Giardia FBPA inh | LmPK inh | Sm TGR inh
COc1ccc2c(=O)c(-c3ccccc3)c(C)oc2c1 | 25 | 34* | -11% | 0% | -1% | 9%
CNC(=O)Oc1ccc2c(c1)C(=O)c1ccccc1CO2 | 16* | 62 | 1% | 1% | -5% | -15%
CCc1cc(=O)[nH]c(SCc2nc(-c3cccc(Cl)c3)no2)n1 | . | . | -6% | . | . | 0%
O=C([O-])c1cc(-c2ccccc2)cc(-c2ccccc2)[n+]1Cc1ccccc1 | . | . | . | . | . | -15%
Cn1nc(C(=O)NC2CCCCC2)c2c1-c1ccccc1S(=O)(=O)C2 | -8 | -10 | 3% | . | -4% | -7%
CCSc1ncc(Cl)c(C(=O)Nc2sc(C(C)=O)c(C)c2C(=O)OC)n1 | . | . | 1% | . | . | 7%
CCOc1ccc(CC(=O)C2=C(N3CCOCC3)CC(C)(C)CC2=O)cc1OCC | -2 | -8 | -5% | 0% | 2% | 7.9µM*
COc1ccc(NC(=O)c2oc3ccccc3c2NC(=O)c2cc(OC)c(OC)c(OC)c2)cc1 | . | . | 7% | . | . | -7%
CCOC(=O)c1ccc(NC(=O)C2C3C=CC(C3)C2C(=O)O)cc1 (stereo not drawn) | 14 | 23 | 3% | 7% | 5% | -6%
CN(C)/N=C/C=C1\CCC/C(=C\c2ccc(F)c(F)c2)C1=O | 87* | + | 2% | -12% | 1% | 16µM*
COc1ccccc1Oc1c(C)oc2cc(OC(=O)N(C)C)ccc2c1=O | -6 | 9 | -5% | 4% | -1% | 4%
CCn1c(=O)c2sccc2n2c(CCCC(=O)Nc3ccc(C)cc3)nnc12 | . | . | 7% | . | . | 1%
C=CCNC(=O)c1c(N)n(Cc2ccco2)c2nc3ccccc3nc12 | -2 | -9 | ? | -9% | -2% | 45µM*
Cc1cc(-c2csc(NC(=O)c3ccc(=O)n(C)n3)n2)c(C)n1CC1CCCO1 (stereo not drawn) | -2 | -7 | ? | ? | -7% | 35µM*
Cc1c(C(=O)c2ccccc2C(=O)O)sc2ccccc12 | -1 | -7 | -10% | ? | 2% | 2%
CN(C)CCNc1ncnc2c1ncn2[C@H]1CN(Cc2cccnc2)C[C@@H](CO)O1 | . | . | -2% | . | . | .
CCN1CCN(C(c2ccc(SC)cc2)c2c(O)cc(C)n(CCOC)c2=O)CC1 (stereo not drawn) | . | . | 11% | . | . | 7.1µM*
CCc1ccc(N2C(=O)CC(=O)NC2=O)cc1 | -2 | -4 | 2% | -4% | -1% | ?
O=c1/c(=C/c2ccc(O)cc2)sc2n1CCCN=2 | 21 | 104* | -26% | -2% | -27% | 0%
CCOC(=O)C1Nc2ccc(C(=O)O)cc2C2C=CCC12 (stereo not drawn) | -3 | . | -11% | ? | 9% | ?
CCc1ccc(N2C(=O)Cc3c2nc(N)c(C#N)c3N)cc1 | 23* | 114* | -2% | -29% | 4% | 2%
COc1cc(O)c(C(=O)c2ccccc2)cc1O | . | . | . | 3.5µM* | . | .
CCC/C(=N\NC(=O)c1ccc(CSc2nncn2C)cc1)c1ccccc1 | 9 | 13 | 2% | -5% | -4% | -7%

Screens from PubChem BioAssay.
